What all share (test): yeast three-hybrid, YBZ-1, SC-Leu-His + 0.5 mM 3-AT, 4 days
Conditions in all cases: tags: N-Gal4 AD-HA kept; label: inside an RPR1-promoter hybrid RNA with tandem MS2 sites; ssRNA

One test addresses PUM1 PUF domain R8-IWR (Homo sapiens, UniProt Q14671 828-1176, N1122I;Y1123W;Q1126R). Put shortly:
(§1)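 The interaction score is the log change in variant frequency from input to selection. Scores were computed in log2 with a pseudocount of 1 for absent variants, using Illumina sequencing of PCR-amplified repeat regions. The input came from four days on SC-Leu and the selection from four days on SC-Leu-His + 0.5 mM 3-AT. The cells were strain YBZ-1 (LexA–MS2 coat fusion, HIS3 reporter) co-expressing Pumilio-1 PUF domain libraries and matching RNA elements from a centromeric plasmid.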

For a further test, the target named is PUM1 PUF domain R4-PTC (Homo sapiens, UniProt Q14671 828-1176, N971P;H972T;Q975C). Put shortly: as §1
In the next test the target is PUM1 PUF domain R4-ARM (Homo sapiens, UniProt Q14671 828-1176, N971A;H972R;Q975M). Put shortly: as §1
A further test has as its target PUM1 PUF domain R3-CRD (Homo sapiens, UniProt Q14671 828-1176, Q939D). Put shortly: as §1
In a further test the target is PUM1 PUF domain R4-SNY (Homo sapiens, UniProt Q14671 828-1176, N971S;H972N;Q975Y). Put shortly: as §1
The target in a further test is PUM1 PUF domain R5-TRV (Homo sapiens, UniProt Q14671 828-1176, C1007T;Q1011V). Put shortly:
as §1

The next test deals with PUM1 PUF domain R8-CYR (Homo sapiens, UniProt Q14671 828-1176, N1122C;Q1126R). Put shortly: as §1
PUM1 PUF domain R8-CYR, sequence (Q14671 828-1176 N1122C/Q1126R): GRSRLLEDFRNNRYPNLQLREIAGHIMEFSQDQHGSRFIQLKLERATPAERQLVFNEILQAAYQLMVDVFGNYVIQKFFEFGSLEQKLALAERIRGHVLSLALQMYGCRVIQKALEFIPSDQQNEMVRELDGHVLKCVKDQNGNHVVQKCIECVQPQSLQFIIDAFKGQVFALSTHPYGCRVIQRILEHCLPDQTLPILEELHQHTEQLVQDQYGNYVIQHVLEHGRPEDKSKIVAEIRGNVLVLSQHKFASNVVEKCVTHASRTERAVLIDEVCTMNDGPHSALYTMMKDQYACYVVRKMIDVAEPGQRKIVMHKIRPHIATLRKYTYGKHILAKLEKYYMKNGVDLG
In a further test the target is PUM1 PUF domain R8-AYR (Homo sapiens, UniProt Q14671 828-1176, N1122A;Q1126R). Put shortly:
as §1

The target in the next test is PUM1 PUF domain R2-RKW (Homo sapiens, UniProt Q14671 828-1176, N899R;Y900K;Q903W). The gist of the method: as §1
PUM1 PUF domain R2-RKW, sequence (Q14671 828-1176 N899R/Y900K/Q903W): as the sequence (Q14671 828-1176 N1122C/Q1126R) above, with N72R, Y73K, Q76W, C295N, R299Q counted along it
The next test has as its target PUM1 PUF domain R7-RRS (Homo sapiens, UniProt Q14671 828-1176, S1079R;N1080R;E1083S). The gist of the method:
as §1

A further test concerns the target PUM1 PUF domain R7-AVK (Homo sapiens, UniProt Q14671 828-1176, S1079A;N1080V;E1083K). The gist of the method:
as §1

The next test has as its target PUM1 PUF domain R7-QSN (Homo sapiens, UniProt Q14671 828-1176, S1079Q;N1080S;E1083N). Put shortly:
as §1

In another test the target is PUM1 PUF domain R7-KVV (Homo sapiens, UniProt Q14671 828-1176, S1079K;N1080V;E1083V). The gist of the method:
as §1

The next test deals with PUM1 PUF domain R1-RTR (Homo sapiens, UniProt Q14671 828-1176, S863R;R864T;Q867R). Put shortly:
as §1

A further test addresses PUM1 PUF domain R1-RNQ (Homo sapiens, UniProt Q14671 828-1176, S863R;R864N). Put shortly: as §1
A further test deals with PUM1 PUF domain R2-VFR (Homo sapiens, UniProt Q14671 828-1176, N899V;Y900F;Q903R). The gist of the method: as §1
PUM1 PUF domain R2-VFR, sequence (Q14671 828-1176 N899V/Y900F/Q903R): as the sequence (Q14671 828-1176 N1122C/Q1126R) above, with N72V, Y73F, Q76R, C295N, R299Q counted along it
Another test deals with PUM1 PUF domain R2-VHP (Homo sapiens, UniProt Q14671 828-1176, N899V;Y900H;Q903P). The gist of the method:
as §1

A further test has as its target PUM1 PUF domain R1-VKK (Homo sapiens, UniProt Q14671 828-1176, S863V;R864K;Q867K). Put shortly: as §1
The next test deals with PUM1 PUF domain R3-RNA (Homo sapiens, UniProt Q14671 828-1176, C935R;R936N;Q939A). The gist of the method: as §1
PUM1 PUF domain R3-RNA, sequence (Q14671 828-1176 C935R/R936N/Q939A): as the sequence (Q14671 828-1176 N1122C/Q1126R) above, with C108R, R109N, Q112A, C295N, R299Q counted along it
A further test deals with PUM1 PUF domain R7-KHF (Homo sapiens, UniProt Q14671 828-1176, S1079K;N1080H;E1083F). Put shortly: as §1
PUM1 PUF domain R7-KHF, sequence (Q14671 828-1176 S1079K/N1080H/E1083F): as the sequence (Q14671 828-1176 N1122C/Q1126R) above, with S252K, N253H, E256F, C295N, R299Q counted along it

PUM1 PUF domain R5-TRV, sequence (Q14671 828-1176 C1007T/Q1011V): as the sequence (Q14671 828-1176 N1122C/Q1126R) above, with C180T, Q184V, C295N, R299Q counted along it
PUM1 PUF domain R8-AYR, sequence (Q14671 828-1176 N1122A/Q1126R): as the sequence (Q14671 828-1176 N1122C/Q1126R) above, with C295A counted along it
PUM1 PUF domain R7-QSN, sequence (Q14671 828-1176 S1079Q/N1080S/E1083N): as the sequence (Q14671 828-1176 N1122C/Q1126R) above, with S252Q, N253S, E256N, C295N, R299Q counted along it
PUM1 PUF domain R7-KVV, sequence (Q14671 828-1176 S1079K/N1080V/E1083V): as the sequence (Q14671 828-1176 N1122C/Q1126R) above, with S252K, N253V, E256V, C295N, R299Q counted along it
PUM1 PUF domain R1-VKK, sequence (Q14671 828-1176 S863V/R864K/Q867K): as the sequence (Q14671 828-1176 N1122C/Q1126R) above, with S36V, R37K, Q40K, C295N, R299Q counted along it
PUM1 PUF domain R2-VHP, sequence (Q14671 828-1176 N899V/Y900H/Q903P): as the sequence (Q14671 828-1176 N1122C/Q1126R) above, with N72V, Y73H, Q76P, C295N, R299Q counted along it
PUM1 PUF domain R1-RNQ, sequence (Q14671 828-1176 S863R/R864N): as the sequence (Q14671 828-1176 N1122C/Q1126R) above, with S36R, R37N, C295N, R299Q counted along it

On to “GGCUAGAACUAGUGGAUCCCCCGGCGCCCGGCGGCUCGAGCCCGGGUAAGUGUAAAUAGUCUGCAUGCCGCCGGGCGCCAUGCCUGCAGGUCGACUCUAGAAAACAUG”, for which the binding signal was 3.98 log2 enrichment (interaction score) with PUM1 PUF domain R8-IWR; 3.57 log2 enrichment (interaction score) with PUM1 PUF domain R4-PTC; 4.11 log2 enrichment (interaction score) with PUM1 PUF domain R4-ARM; 5 log2 enrichment (interaction score) in the test with PUM1 PUF domain R3-CRD; 2.33 log2 enrichment (interaction score) in the test with PUM1 PUF domain R4-SNY; 4.29 log2 enrichment (interaction score) in the test with PUM1 PUF domain R5-TRV. The binding signal in the test with PUM1 PUF domain R8-CYR was 4.59 log2 enrichment (interaction score); in the test with PUM1 PUF domain R8-AYR, 4.26 log2 enrichment (interaction score).
For the sequence “GGCUAGAACUAGUGGAUCCCCCGGCGCCCGGCGGCUCGAGCCCGGGUAAGUGUAAAGAGUCUGCAUGCCGCCGGGCGCCAUGCCUGCAGGUCGACUCUAGAAAACAUG”, in the test with PUM1 PUF domain R2-RKW, the binding signal was 2.92 log2 enrichment (interaction score).
“GGCUAGAACUAGUGGAUCCCCCGGCGCCCGGCGGCUCGAGCCCGGGUAAGUGUAUAUAGUCUGCAUGCCGCCGGGCGCCAUGCCUGCAGGUCGACUCUAGAAAACAUG”: the binding signal with PUM1 PUF domain R4-ARM was 1.47 log2 enrichment (interaction score).
Take “GGCUAGAACUAGUGGAUCCCCCGGCGCCCGGCGGCUCGAGCCCGGGUAAGUUUAAAUAGUCUGCAUGCCGCCGGGCGCCAUGCCUGCAGGUCGACUCUAGAAAACAUG”: the binding signal was 4.29 log2 enrichment (interaction score) with PUM1 PUF domain R7-RRS, 4.11 log2 enrichment (interaction score) in the test with PUM1 PUF domain R7-AVK, 4.28 log2 enrichment (interaction score) with PUM1 PUF domain R7-QSN and 2.62 log2 enrichment (interaction score) in the test with PUM1 PUF domain R7-KVV.
On to “GGCUAGAACUAGUGGAUCCCCCGGCGCCCGGCGGCUCGAGCCCGGGUAAGUGUAAAUCGUCUGCAUGCCGCCGGGCGCCAUGCCUGCAGGUCGACUCUAGAAAACAUG”, for which the binding signal in the test with PUM1 PUF domain R1-RTR is 1.13 log2 enrichment (interaction score); with PUM1 PUF domain R1-RNQ, 4.55 log2 enrichment (interaction score).
With “GGCUAGAACUAGUGGAUCCCCCGGCGCCCGGCGGCUCGAGCCCGGGUAAGCGUAAAUAGUCUGCAUGCCGCCGGGCGCCAUGCCUGCAGGUCGACUCUAGAAAACAUG”, the binding signal in the test with PUM1 PUF domain R8-IWR is 5.25 log2 enrichment (interaction score); with PUM1 PUF domain R8-CYR it was 4.19 log2 enrichment (interaction score); with PUM1 PUF domain R8-AYR it was 4.07 log2 enrichment (interaction score).
On to “GGCUAGAACUAGUGGAUCCCCCGGCGCCCGGCGGCUCGAGCCCGGGUAAGUGUAAAAAGUCUGCAUGCCGCCGGGCGCCAUGCCUGCAGGUCGACUCUAGAAAACAUG”, for which the binding signal was 5.64 log2 enrichment (interaction score) in the test with PUM1 PUF domain R2-VFR and 2.73 log2 enrichment (interaction score) with PUM1 PUF domain R2-VHP.
For “GGCUAGAACUAGUGGAUCCCCCGGCGCCCGGCGGCUCGAGCCCGGGUAAGUGUUAAUAGUCUGCAUGCCGCCGGGCGCCAUGCCUGCAGGUCGACUCUAGAAAACAUG”, the binding signal in the test with PUM1 PUF domain R5-TRV was 3.28 log2 enrichment (interaction score).
Regarding “GGCUAGAACUAGUGGAUCCCCCGGCGCCCGGCGGCUCGAGCCCGGGUAAGUGUACAUAGUCUGCAUGCCGCCGGGCGCCAUGCCUGCAGGUCGACUCUAGAAAACAUG”, the binding signal with PUM1 PUF domain R4-ARM was 2.37 log2 enrichment (interaction score).
As for “GGCUAGAACUAGUGGAUCCCCCGGCGCCCGGCGGCUCGAGCCCGGGUAAGUGUAAAUUGUCUGCAUGCCGCCGGGCGCCAUGCCUGCAGGUCGACUCUAGAAAACAUG”, the figures for the binding signal with PUM1 PUF domain R1-RTR and with PUM1 PUF domain R1-VKK were 2.2 log2 enrichment (interaction score) and 2.11 log2 enrichment (interaction score), respectively.
For “GGCUAGAACUAGUGGAUCCCCCGGCGCCCGGCGGCUCGAGCCCGGGUAAGUGUAAUUAGUCUGCAUGCCGCCGGGCGCCAUGCCUGCAGGUCGACUCUAGAAAACAUG”, the binding signal in the test with PUM1 PUF domain R3-CRD is 1.14 log2 enrichment (interaction score); in the test with PUM1 PUF domain R3-RNA, 3.87 log2 enrichment (interaction score).
“GGCUAGAACUAGUGGAUCCCCCGGCGCCCGGCGGCUCGAGCCCGGGUAAGGGUAAAUAGUCUGCAUGCCGCCGGGCGCCAUGCCUGCAGGUCGACUCUAGAAAACAUG”: in the test with PUM1 PUF domain R8-CYR, the binding signal was 2.63 log2 enrichment (interaction score).
For the sequence “GGCUAGAACUAGUGGAUCCCCCGGCGCCCGGCGGCUCGAGCCCGGGUAAGUGUGAAUAGUCUGCAUGCCGCCGGGCGCCAUGCCUGCAGGUCGACUCUAGAAAACAUG”, the binding signal in the test with PUM1 PUF domain R5-TRV is 3.38 log2 enrichment (interaction score).
For the sequence “GGCUAGAACUAGUGGAUCCCCCGGCGCCCGGCGGCUCGAGCCCGGGUAAGUCUAAAUAGUCUGCAUGCCGCCGGGCGCCAUGCCUGCAGGUCGACUCUAGAAAACAUG”, the binding signal with PUM1 PUF domain R7-RRS is 4.47 log2 enrichment (interaction score); with PUM1 PUF domain R7-KHF, 2.94 log2 enrichment (interaction score).

The values above are taken from article PMC8384837, “Expanding the binding specificity for RNA recognition by a PUF domain”.
